Assay outcomes from PubChem BioAssay.
VDR inh: Inhibitors of the vitamin D receptor (VDR): qHTS; Vitamin D3 receptor (Homo sapiens), P11473; AID 504847, 2011; VDR-SRC2-3 peptide fluorescence polarization, 2 h; Potency, µM, without a hit: max response, negative = inhibition, actives largely listed as inhibitors; actives 0.93% (n = 400,000)
Target sequence (P11473 whole entry, looked up): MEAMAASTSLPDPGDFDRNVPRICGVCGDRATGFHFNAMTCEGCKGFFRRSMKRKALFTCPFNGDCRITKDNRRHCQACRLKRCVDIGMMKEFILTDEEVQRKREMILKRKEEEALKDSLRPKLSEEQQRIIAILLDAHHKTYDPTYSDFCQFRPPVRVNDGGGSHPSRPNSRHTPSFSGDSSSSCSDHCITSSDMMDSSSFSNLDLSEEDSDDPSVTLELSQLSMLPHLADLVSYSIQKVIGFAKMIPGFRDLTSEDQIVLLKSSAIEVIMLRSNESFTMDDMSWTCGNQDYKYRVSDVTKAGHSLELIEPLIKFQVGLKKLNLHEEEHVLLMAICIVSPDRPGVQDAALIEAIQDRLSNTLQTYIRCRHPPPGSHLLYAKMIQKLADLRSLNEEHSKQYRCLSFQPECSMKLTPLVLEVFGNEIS
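FP read-out; VDR + SRC2-3 coactivator peptide; 23 nl compound by pintool; 2 h RT incubation; reagents held at 4 deg C, protected from light.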
DT40 TDP1 CPT: qHTS for Inhibitors of human tyrosyl-DNA phosphodiesterase 1 (TDP1): qHTS in cells in presence of CPT | chicken DT40 Tdp1-/-;hTDP1 cells + 20 nM CPT, ATP luminescence, 48 h | Potency, µM (doses to about 46.2 µM), for inactives: at the top dose activity change, negative = growth inhibition, usual class: inhibitors | actives 12% (n = 420,000); note: nearly all actives have a fitted effect of over 55% in size
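Chicken DT40 Tdp1-/- cells stably complemented with human TDP1 were seeded at 400 cells/well in medium containing 20 nM camptothecin, exposed to pin-transferred compounds, and grown at 37 °C for at least 48 hr. Viability was read as ATP luminescence.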
DT40 TDP1 no CPT: qHTS for Inhibitors of human tyrosyl-DNA phosphodiesterase 1 (TDP1): qHTS in cells in absence of CPT | DT40 Tdp1-/- hTDP1 cells, no CPT, ATP luminescence, 48 h | actives 15% (n = 420,000) | AID 686978, 2013 | Potency, µM (doses to about 46.2 µM), for the others: top-dose activity change, negative = growth inhibition, usual class: inhibitors; note: nearly all actives have a fitted effect of over 55% in size
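Chicken DT40 Tdp1-/- cells stably complemented with human TDP1 were seeded at 400 cells/well with DMSO in place of 20 nM camptothecin. After compound pinning, cells grew at least 48 hr at 37 °C; viability read by CellTiter-Glo luminescence.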
KAT2A inh: qHTS Assay for Inhibitors of GCN5L2; Histone acetyltransferase KAT2A (Homo sapiens), Q92830; actives 0.21% (n = 390,000); Potency, µM (top dose mostly 58.9 µM), for the others: at the top dose activity change, negative = inhibition, most hits filed as inhibitors; GCN5L2 HAT assay, ThioGlo1 CoA-SH fluorescence
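Enzyme at 20nM final was mixed with library compounds for 15 min at room temperature. Peptide H3(1-25) at 75uM, acetyl-CoA at 70uM and ThioGlo1 at 50uM were then added. Plates were read immediately and after 20 min (Ex340nm/Em540nm).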
TDP1 inh: qHTS Assay for Inhibitors of Tyrosyl-DNA Phosphodiesterase (TDP1) | Potency, µM (top dose mostly 130 µM), for inactives: at the highest dose activity change, negative = inhibition, most hits filed as inhibitors | recombinant TDP1, AlphaScreen DNA substrate cleavage | actives 0.28% (n = 350,000) | Tyrosyl-DNA phosphodiesterase 1 (Homo sapiens), Q9NUW8; note: nearly all actives have a fitted effect of over 40% in size
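Here, a 5' biotin and 3' phosphotyrosine-FITC DNA oligonucleotide reports Tdp1 activity: intact substrate bridges AlphaScreen beads, while cleavage leaves a 3' phosphate and drops signal. All incubations at room temperature.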
PLK1 PBD inh: qHTS for Inhibitors of PLK1-PDB (polo-like kinase 1 - polo-box domain): Primary Screen; Serine/threonine-protein kinase PLK1 (Homo sapiens), P53350; Plk1 PBD binding of FITC phosphopeptide, fluorescence polarization; Potency, µM, without a hit: max response, negative = inhibition, hits mostly inhibitors; actives 2.8% (n = 360,000); note: series mostly up to about 57 µM; nearly all actives have a fitted effect of over 65% in size
* hit, by the source's call; ? = inconclusive; / = no result shown; [ ] = another dose, or the depositor's remark. This is a sample that favours compounds with a hit; in the whole collection about 18% have one here. Calls come from the whole dose curve; as a rule, active = well fitted curve in the direction sought with a large enough effect; inconclusive = small, poorly fitted or top-dose-only effect, or another doubt; inactive = no such curve, though single readings can be large; an effect the other way counts as inactive or inconclusive. % is set by controls: 0 for no effect and ±100 for the full control effect; potency is the fitted concentration of half-maximal effect.

SMILES	VDR inh	DT40 TDP1 CPT	DT40 TDP1 no CPT	KAT2A inh	TDP1 inh	PLK1 PBD inh
C=CCN(c1ccccc1)S(=O)(=O)c1cccc(C(=O)Nc2ccc(N3CCOCC3)cc2)c1	-4%	9.2µM*	2.6µM*	-22%	8%	-1%
COc1cccc(NS(=O)(=O)c2ccc3[nH]cc(C(=O)N(C)C4CCCCC4)c(=O)c3c2)c1	11%	-24%	?	3%	/	/
COc1ccccc1-c1noc2ncnc(Nc3cccc(C)c3C)c12	5%	?	?	-1%	/	-9%
CC[C@]12c3[nH]c4ccccc4c3CCN1C(=O)C(CC(=O)NCCN1CCOCC1)C[C@@H]2C(=O)N1CCN(C(=O)C2CC2)CC1 (some centres not stated)	7%	3%	-2%	0%	0%	-5%
Cc1cccc(N2CCN(C(c3ccc(F)cc3)c3nnc(-c4ccccc4)o3)CC2)c1C (configuration not stated)	7%	?	16µM*	-7%	2%	/
Cc1cccc(NC(=O)CNC(=O)CN2C(=O)NC3(CCc4ccccc43)C2=O)c1C (configuration not stated)	-6%	0%	-6%	-2%	/	-8%
CCN(C(=O)c1cccc(S(=O)(=O)N2CCCCC2)c1)C1CCS(=O)(=O)C1 (configuration not stated)	-2%	-9%	-22%	-1%	/	0%
COc1ccc2ccccc2c1CN1CCc2nnc(CNC(=O)c3cccc(F)c3)n2CC1	/	12%	-24%	/	/	/
CCC(C)(C)n1nnnc1C(c1ccccc1)N1CCN(C2CCCC2)CC1 (configuration not stated)	-12%	3%	-28%	-1%	2%	-8%
COc1ccccc1CNC(=O)CCC1N=C2c3ccccc3N=C(SCC(N)=O)N2C1=O (configuration not stated)	-1%	29µM*	3.7µM*	1%	4%	/
CCN(C(=O)CSc1cc(C)c2cccc(C)c2n1)C1CCS(=O)(=O)C1 (configuration not stated)	-9%	-11%	?	-8%	-3%	-9%
COc1ccccc1CNC(=O)c1ccc2c(c1)nnn2C1CCCC1	7%	18µM*	16µM*	1%	5%	/
CC(C)CC(=O)Nc1ccc2nc(SCC(=O)N3CCc4ccccc43)sc2c1	8%	5.2µM*	2.9µM*	-14%	4%	/
CCN(CC(=O)Nc1c(F)cccc1F)C(=O)C1CCN(C(=O)Nc2ccccc2)CC1	5%	1%	5%	3%	3%	5%
COc1ccccc1N(Cc1cc(=O)[nH]c2ccccc12)C(C)=O	8%	6%	11%	-3%	/	0%
Cc1cc(OCC(=O)OCC(=O)NCc2ccco2)ccc1Cl	-6%	-4%	-19%	0%	-2%	1%
COc1cc2c(=O)c(C(=O)c3ccc(C)c(C)c3)cn(Cc3ccccc3)c2cc1OC	10%	15µM*	?	-8%	8%	/
CCC1CN(C(=O)NCc2cccc(OC)c2)c2ccccc2O1 (configuration not stated)	182%	?	15µM*	-8%	0%	2%
CC(=O)Nc1ccccc1-c1nc2ccccc2n(C(C)C(=O)Nc2cc(Cl)ccc2C)c1=O (configuration not stated)	8%	?	26µM*	-4%	6%	/
Cc1cc(C)c2nc(NNC(=O)c3cc(=O)c4ccccc4o3)sc2c1	40µM*	29µM*	?	-9%	/	-26%
COc1cc(CNCCSc2nnnn2C)ccc1OCc1ccccc1	1%	?	?	-4%	5%	/
C/C(=N\NC(=S)NCCc1ccccc1)c1ccc(Cl)cc1	-19%	?	?	-7%	3%	3%
Cc1ccc(Sc2ccc(N3CCCC(C(=O)Nc4ccc(F)cc4F)C3)nn2)cc1 (configuration not stated)	-4%	15µM*	18µM*	-4%	6%	/
O=C(c1ccccc1)N1CCN(c2nc(-c3cccs3)nc3ccccc23)CC1	/	/	/	/	3%	/
COC(=O)C(NC(=O)c1cccnc1Cl)C(C)C (configuration not stated)	-11%	-18%	-2%	-4%	-3%	-11%
SMILES	VDR inh	DT40 TDP1 CPT	DT40 TDP1 no CPT	KAT2A inh	TDP1 inh	PLK1 PBD inh
O=C(NCCO)c1cc(-c2cc(C(=O)NCCO)c3ccccc3n2)nc2ccccc12	-4%	2%	2%	13%	/	-10%
CCOc1ccc(C(=O)NCC(c2cccs2)N2CCOCC2)cc1 (configuration not stated)	-2%	-14%	-2%	-2%	-2%	-3%
COc1cc(Br)c(CNc2cc(C)ccc2C)cc1OC	-11%	?	16µM*	-6%	/	3%
CC(=O)NC(c1ccco1)c1cc(F)c2cccnc2c1O (configuration not stated)	-9%	/	/	?	1%	/
Cc1ccccc1NC(=O)C1CCN(S(=O)(=O)c2c(C)noc2/C=C/c2ccco2)CC1	-24%	-5%	-13%	-3%	2%	/
COc1ccc(NC(=O)CN(c2cccc(C)c2C)S(=O)(=O)c2ccccc2)cc1OC	-7%	23µM*	?	-6%	/	/
Cc1ccc(-n2c(SCC(=O)N3CCC(C)CC3)nc3c([nH]c4ccccc43)c2=O)cc1	12%	-24%	-23%	-7%	9%	/
O=C(c1cccnc1)N1c2ccccc2Sc2ccccc21	12%	15µM*	15µM*	-1%	1%	2%
CCOc1ccc(S(=O)(=O)Nc2ccc(-c3ccc(OC)nn3)cc2)cc1	22%	?	?	-12%	8%	/
COc1cc2c(=O)c(C(=O)c3ccc(C)c(C)c3)cn(Cc3ccc(F)cc3)c2cc1OC	-10%	10µM*	18µM*	0%	0%	/
COc1cc(OC)c(OC)cc1CN1CCN(Cc2ccc(SC)cc2)CC1	-3%	?	13µM*	-7%	-2%	-9%
